Assay results taken from ChEMBL document CHEMBL3988442, “University of Dundee, Small-Polar-MMV Screening Library” (2021).
For some assays here: Potency and affinity values are given separately.

Key:
Set-up in all cases: scale not given: direction of the effect not stated beside the values
[1] = biological target: Protein translocase subunit SecA (Escherichia coli (strain K12)) (UniProt P10408); experiment: Assay to Identify E. coli SecA ATPase Inhibitors; format: functional; details: 30 µM
[2] = biological target: T1, Ubiquitin-activating enzyme e1, putative (Leishmania donovani (strain BPK282A1)) (UniProt E9BSI1); experiment: Leishmania donovani Ubiquitin Activating Enzyme (LdE1); format: functional; details: 30 µM
T1 sequence (whole entry): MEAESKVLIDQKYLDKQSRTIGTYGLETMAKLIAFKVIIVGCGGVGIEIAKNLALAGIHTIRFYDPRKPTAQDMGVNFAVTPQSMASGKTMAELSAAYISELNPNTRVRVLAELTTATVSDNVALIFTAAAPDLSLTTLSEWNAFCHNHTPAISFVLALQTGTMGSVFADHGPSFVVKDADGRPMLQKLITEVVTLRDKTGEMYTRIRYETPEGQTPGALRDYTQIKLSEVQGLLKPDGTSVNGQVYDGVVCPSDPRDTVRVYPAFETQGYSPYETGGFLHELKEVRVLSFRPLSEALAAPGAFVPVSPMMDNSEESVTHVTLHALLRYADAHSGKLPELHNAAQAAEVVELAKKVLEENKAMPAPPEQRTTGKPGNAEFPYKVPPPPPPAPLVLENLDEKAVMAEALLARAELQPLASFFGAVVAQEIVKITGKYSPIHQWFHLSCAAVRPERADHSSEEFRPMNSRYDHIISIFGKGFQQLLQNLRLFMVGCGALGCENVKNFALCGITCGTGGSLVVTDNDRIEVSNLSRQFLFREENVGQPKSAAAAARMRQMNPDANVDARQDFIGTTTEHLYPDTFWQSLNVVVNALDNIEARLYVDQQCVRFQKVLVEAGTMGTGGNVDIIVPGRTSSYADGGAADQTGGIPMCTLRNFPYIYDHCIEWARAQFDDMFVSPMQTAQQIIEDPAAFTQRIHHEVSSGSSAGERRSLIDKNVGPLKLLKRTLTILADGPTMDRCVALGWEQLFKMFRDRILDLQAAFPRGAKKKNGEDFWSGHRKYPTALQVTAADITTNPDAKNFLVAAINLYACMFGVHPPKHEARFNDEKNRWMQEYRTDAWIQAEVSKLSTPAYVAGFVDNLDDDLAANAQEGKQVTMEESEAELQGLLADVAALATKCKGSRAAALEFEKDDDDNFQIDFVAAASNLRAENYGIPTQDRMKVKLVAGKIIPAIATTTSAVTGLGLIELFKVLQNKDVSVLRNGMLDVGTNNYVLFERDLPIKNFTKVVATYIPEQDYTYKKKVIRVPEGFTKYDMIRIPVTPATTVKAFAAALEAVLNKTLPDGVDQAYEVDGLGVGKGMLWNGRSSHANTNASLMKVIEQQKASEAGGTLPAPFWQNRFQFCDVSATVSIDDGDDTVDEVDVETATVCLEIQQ

[3] = biological target: AMP-activated protein kinase, AMPK (Homo sapiens) (UniProt P54646+O43741+P54619+Q9UGJ0+Q9Y478+Q13131+Q9UGI9); experiment: AMP-dependent Kinase enzyme assay. An in vitro enzyme assay that detects ADP turnover that is directly proportional to AMPK activity. This uses naive AMPK that is activated during the assay with MK-8722; format: functional; details: 30 µM
[4] = biological target: Sialic acid-binding Ig-like lectin 9 (Homo sapiens) (UniProt Q9Y336); experiment: Hs-Siglec9 ALPHAscreen SOP 20170721; details: 10 µM
[5] = system: Trypanosoma cruzi; experiment: Trypanosoma cruzi phosphomannomutase and mannose-1-phosphate guanylyltransferase assay; format: functional; details: 10 µM
[6] = biological target: T2, Arginase-2, mitochondrial (Homo sapiens) (UniProt P78540); experiment: in vitro enzyme assay to detect the production of urea directly proportional to the activity of Arginase II; format: functional; details: 33.3 µM; note: in the data most compounds retested in dose-response had high values
T2 sequence (whole entry): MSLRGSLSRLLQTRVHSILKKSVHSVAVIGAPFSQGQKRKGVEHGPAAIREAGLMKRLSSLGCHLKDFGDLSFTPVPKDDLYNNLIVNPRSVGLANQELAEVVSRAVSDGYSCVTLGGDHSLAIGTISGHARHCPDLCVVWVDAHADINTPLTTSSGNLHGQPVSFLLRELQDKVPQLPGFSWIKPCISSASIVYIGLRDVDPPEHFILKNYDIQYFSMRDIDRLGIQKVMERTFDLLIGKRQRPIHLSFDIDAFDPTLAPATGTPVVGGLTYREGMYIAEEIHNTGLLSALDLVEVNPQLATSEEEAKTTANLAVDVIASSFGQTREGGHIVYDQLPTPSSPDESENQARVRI

[7] = biological target: T3, Proteasome subunit beta (Trypanosoma cruzi) (UniProt O96673); experiment: Trypanosoma cruzi proteasome chymotrypsin-like activity (TcProtChymo) assay.; note: in the data most compounds retested in dose-response had high values; format: functional; details: 9.37 µM
T3 sequence (whole entry): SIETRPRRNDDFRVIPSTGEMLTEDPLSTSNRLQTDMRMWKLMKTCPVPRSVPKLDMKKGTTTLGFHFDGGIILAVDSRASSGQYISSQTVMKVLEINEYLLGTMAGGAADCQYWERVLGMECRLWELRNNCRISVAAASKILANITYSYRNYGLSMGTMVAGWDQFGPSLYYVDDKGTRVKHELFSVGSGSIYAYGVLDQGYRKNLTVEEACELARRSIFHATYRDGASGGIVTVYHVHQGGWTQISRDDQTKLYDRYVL

[8] = species on record: Homo sapiens; experiment: To identify inhibition of the IFN signalling (Jak-Stat) pathway via expression of an eGFP reporter gene under the control of an IFN-stimulated response element (ISRE) containing MxA promoter.; format: functional; details: 30 µM
[9] = biological target: T4, Tyrosyl-tRNA synthetase, putative (Trypanosoma cruzi (strain CL Brener)) (UniProt Q4DSP6); experiment: Trypanosoma cruzi tyrosyl tRNA synthetase (TcYRS) _High Tyrosine SOP; format: functional; details: 30 µM; note: in the data most compounds retested in dose-response had high values
T4 sequence (whole entry): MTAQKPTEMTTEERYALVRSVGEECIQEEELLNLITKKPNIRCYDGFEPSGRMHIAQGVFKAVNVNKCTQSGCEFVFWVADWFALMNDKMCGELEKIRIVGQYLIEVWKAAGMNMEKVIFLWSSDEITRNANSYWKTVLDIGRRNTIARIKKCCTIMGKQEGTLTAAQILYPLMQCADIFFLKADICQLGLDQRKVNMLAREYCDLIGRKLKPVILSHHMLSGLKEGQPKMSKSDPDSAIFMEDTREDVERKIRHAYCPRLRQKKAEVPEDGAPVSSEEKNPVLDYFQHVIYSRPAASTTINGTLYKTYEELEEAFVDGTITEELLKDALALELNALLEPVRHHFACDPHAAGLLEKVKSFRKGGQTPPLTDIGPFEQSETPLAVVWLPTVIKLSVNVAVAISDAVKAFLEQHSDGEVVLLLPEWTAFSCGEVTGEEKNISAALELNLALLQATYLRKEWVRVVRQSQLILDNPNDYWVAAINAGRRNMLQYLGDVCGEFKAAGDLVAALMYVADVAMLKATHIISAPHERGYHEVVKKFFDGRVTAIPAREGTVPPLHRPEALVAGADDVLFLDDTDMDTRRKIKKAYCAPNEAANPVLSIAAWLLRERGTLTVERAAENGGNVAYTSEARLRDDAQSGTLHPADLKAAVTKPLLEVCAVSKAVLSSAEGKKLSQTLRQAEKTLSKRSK

[10] = biological target: T4, Tyrosyl-tRNA synthetase, putative (Trypanosoma cruzi (strain CL Brener)); experiment: Trypanosoma cruzi tyrosyl tRNA synthetase (TcYRS) SOP; format: functional; details: 30 µM
[11] = biological target: Chromo domain-containing protein 1 (Saccharomyces cerevisiae (strain ATCC 204508 / S288c) (Baker's yeast)) (UniProt P32657); experiment: ScCHD-1 Enzyme Inhibition Assay; format: functional; details: 30 µM; note: in the data most compounds retested in dose-response had high values
Sequence of Chromo domain-containing protein 1 (Saccharomyces cerevisiae (strain ATCC 204508 / S288c) (Baker's yeast)) (P32657 whole entry, the tested form may be a part): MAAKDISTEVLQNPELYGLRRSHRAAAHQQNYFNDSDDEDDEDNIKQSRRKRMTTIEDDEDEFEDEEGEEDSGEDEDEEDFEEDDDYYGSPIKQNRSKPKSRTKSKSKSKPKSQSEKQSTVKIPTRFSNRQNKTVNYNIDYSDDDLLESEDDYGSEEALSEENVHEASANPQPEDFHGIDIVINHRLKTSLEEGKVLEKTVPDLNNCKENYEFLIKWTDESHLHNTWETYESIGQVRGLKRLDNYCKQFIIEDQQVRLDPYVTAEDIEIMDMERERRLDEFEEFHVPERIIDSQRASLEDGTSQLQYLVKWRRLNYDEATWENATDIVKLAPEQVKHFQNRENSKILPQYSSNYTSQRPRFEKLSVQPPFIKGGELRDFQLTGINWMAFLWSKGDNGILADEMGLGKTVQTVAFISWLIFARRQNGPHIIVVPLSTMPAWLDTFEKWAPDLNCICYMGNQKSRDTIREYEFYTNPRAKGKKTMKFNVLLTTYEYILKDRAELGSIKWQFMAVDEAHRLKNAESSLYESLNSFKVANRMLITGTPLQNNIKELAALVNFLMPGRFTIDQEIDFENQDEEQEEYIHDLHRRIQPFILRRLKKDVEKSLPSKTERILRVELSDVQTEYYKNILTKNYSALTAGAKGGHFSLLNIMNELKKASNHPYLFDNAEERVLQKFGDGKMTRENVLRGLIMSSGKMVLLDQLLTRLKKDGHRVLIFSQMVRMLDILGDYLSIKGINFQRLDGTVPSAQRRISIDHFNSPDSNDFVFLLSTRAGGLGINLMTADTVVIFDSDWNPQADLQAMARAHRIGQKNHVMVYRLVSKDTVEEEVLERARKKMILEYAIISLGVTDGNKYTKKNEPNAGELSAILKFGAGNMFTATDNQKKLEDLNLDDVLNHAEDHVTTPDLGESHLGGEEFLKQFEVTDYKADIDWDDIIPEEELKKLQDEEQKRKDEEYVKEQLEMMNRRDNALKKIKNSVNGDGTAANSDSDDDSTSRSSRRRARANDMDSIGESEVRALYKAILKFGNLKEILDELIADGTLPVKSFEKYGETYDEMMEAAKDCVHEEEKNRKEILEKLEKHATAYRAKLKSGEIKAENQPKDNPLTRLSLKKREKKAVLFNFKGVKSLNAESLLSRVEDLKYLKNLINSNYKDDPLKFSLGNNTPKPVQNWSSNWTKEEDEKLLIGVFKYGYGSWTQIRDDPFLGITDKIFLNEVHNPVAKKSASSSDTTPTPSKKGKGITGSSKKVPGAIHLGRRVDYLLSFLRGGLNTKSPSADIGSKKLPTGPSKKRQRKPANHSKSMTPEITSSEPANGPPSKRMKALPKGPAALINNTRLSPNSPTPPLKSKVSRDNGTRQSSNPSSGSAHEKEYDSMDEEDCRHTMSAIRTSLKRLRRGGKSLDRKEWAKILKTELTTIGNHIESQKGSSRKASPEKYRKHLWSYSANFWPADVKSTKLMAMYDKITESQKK

Sequence of Protein translocase subunit SecA (Escherichia coli (strain K12)) (P10408 whole entry): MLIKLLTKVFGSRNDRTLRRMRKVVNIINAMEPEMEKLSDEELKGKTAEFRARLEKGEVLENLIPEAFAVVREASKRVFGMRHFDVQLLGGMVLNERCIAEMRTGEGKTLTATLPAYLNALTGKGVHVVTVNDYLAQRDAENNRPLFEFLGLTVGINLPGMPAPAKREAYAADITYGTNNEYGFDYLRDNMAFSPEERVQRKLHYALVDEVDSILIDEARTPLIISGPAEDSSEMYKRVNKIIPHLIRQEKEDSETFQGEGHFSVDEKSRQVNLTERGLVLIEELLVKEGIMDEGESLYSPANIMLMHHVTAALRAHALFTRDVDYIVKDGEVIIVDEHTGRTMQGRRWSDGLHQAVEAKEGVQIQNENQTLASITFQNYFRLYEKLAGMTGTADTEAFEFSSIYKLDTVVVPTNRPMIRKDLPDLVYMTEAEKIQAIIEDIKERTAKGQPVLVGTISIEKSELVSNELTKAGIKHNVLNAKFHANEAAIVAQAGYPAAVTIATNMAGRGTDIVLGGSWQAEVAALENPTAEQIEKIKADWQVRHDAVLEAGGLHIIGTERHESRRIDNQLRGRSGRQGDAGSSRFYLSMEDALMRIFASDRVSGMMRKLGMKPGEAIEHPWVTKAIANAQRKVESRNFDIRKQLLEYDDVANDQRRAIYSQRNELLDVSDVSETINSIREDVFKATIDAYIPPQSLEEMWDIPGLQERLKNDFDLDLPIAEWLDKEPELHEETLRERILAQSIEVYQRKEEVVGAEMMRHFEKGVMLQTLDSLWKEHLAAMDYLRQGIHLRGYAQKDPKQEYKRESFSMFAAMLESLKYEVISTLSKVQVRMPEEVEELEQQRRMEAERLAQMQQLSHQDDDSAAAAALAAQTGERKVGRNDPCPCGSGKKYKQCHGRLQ
Sequence of Sialic acid-binding Ig-like lectin 9 (Homo sapiens) (Q9Y336 whole entry): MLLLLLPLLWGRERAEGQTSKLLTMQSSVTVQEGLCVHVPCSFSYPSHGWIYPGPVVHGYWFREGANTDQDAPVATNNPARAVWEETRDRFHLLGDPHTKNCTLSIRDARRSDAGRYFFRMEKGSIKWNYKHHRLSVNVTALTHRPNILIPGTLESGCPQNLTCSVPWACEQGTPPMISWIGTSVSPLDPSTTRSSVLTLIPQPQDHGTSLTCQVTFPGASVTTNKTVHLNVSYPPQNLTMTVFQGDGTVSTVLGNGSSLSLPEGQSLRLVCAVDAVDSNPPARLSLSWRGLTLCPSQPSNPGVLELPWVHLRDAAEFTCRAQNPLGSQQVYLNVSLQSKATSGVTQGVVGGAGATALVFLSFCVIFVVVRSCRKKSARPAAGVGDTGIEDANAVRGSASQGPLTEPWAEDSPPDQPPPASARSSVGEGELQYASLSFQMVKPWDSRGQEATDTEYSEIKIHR

Structure (SMILES) | Percent Effect [1] [%] | Percent Effect [2] [%] | Percent Effect [3] [%] | Percent Effect [4] [%] | Percent Effect [5] [%] | Percent Effect [6] [%] | Percent Effect [7] [%] | Percent Effect [8] [%] | Percent Effect [9] [%] | Percent Effect [10] [%] | Percent Effect [11] [%]
CNC(=O)c1cccc(NC(=O)Cn2nc(-c3cccs3)oc2=O)c1 | -8.44 | 13.5 | 133 | 18.8 | 9.38 | -0.924 | 4.13 | -0.599 | 6.93 | 13.4 | -2.88
CC(C)NC(=O)c1ccc2c(c1)nc1n2CCN(C(C)C)C1 | -0.173 | 4 | 2.97 | 4.16 | -5.11 | -13.2 | 19.2 | -1.16 | 6.35 | 7.69 | -10.7
CC1=Nc2c(c(=O)[nH]n2C(C)C)C(c2cccs2)S1 (configuration not stated) | -7.07 | -1.33 | 2.48 | 1.91 | 0.197 | -3.7 | 9.8 | 11.9 | 19.1 | 25.6 | -2.82
CCn1c(C)nnc1CN(C)C1CCN(Cc2nccn2C)C1 (configuration not stated) | 2.98 | 10.8 | -6.53 | -4.6 | -8.7 | 2.23 | 11.8 | 16.4 | 9.68 | 16.1 | -3.99
CC(O)CN(CC(=O)NC(=O)NCC(F)(F)F)c1ccccc1 (configuration not stated) | -4.64 | 7.79 | 6 | 6.31 | -3.82 | 1.9 | 7.36 | 17.3 | 0 | 11.8 | -9.73
COc1ccc(CCN2CCc3c(nc(C4CC4)n3C)C2)cc1 | -2.18 | 18.2 | -12.2 | -0.11 | -3.18 | 0.356 | 9.12 | 18.2 | 6.8 | 2.44 | -7.4
Cc1ccc(OCCNC(=O)C(C)n2cncn2)cc1 (configuration not stated) | -1.61 | 15.2 | 7.61 | -6.9 | -9.91 | 0.38 | 11.1 | 35.3 | -1.48 | 3.8 | -3.56
Cn1cc(CN2CCn3cc(CNC(=O)C4CCC4)nc3C2)cn1 | -3.67 | 5.33 | 4.55 | 2.73 | -0.386 | -31 | 7.69 | 0.15 | 7.29 | 12.5 | -8.18
COc1ccc(Cl)cc1NCC(=O)NCCc1ccccn1 | -3.56 | -5.41 | -7.1 | 3.7 | -7.64 | 0.401 | 1.62 | 20.4 | 0.493 | 1.24 | 0.208
CCC(C)(C)NC(=O)C1CC(=O)N(CC2CC2)C1 (configuration not stated) | -2.71 | 13.5 | 9.25 | -3.89 | -7.15 | 3.14 | 11.3 | 17.7 | 2.97 | -18.3 | -7.51
COc1ccc(CN2C[C@@H]3CCCO[C@@H]3[C@H](NS(C)(=O)=O)C2)cc1 | 0.295 | 13.3 | -2.32 | 4.91 | 2.9 | -48.2 | 5.13 | -24.2 | 6.25 | 25 | -6.84
Cc1cccc(NC(=O)Cn2ncc(SCC(N)=O)c(Cl)c2=O)c1C | -3.9 | 5.48 | 4.95 | -15.5 | -4.31 | 3.18 | 22.5 | 17.6 | 5.38 | 5 | 79.5
CCc1cnc(CN2CCCC2c2noc(C3CC3)n2)o1 (configuration not stated) | -2.28 | 10.8 | -15.2 | -4.49 | 5.94 | -18.4 | 23.6 | 25.5 | 9.36 | 18.5 | -9.7
Cn1nnc2c1C(COCc1ccccn1)CN(C(=O)c1cccs1)C2 (configuration not stated) | 3.29 | 16.4 | -9.82 | 5.59 | 1.59 | -7.19 | 13.6 | 36.4 | 6.25 | 23.5 | -1.99
Cc1nccn1CC1CCCN1S(=O)(=O)Cc1ccccc1 (configuration not stated) | -4.51 | 5.06 | 2.14 | 4.66 | 3.49 | 1.9 | -0.573 | -9.27 | 2.46 | 3.8 | -0.456
Cc1cc(C2CCCN(C(=O)CN3CCN(C)CC3)C2)n[nH]1 (configuration not stated) | -0.557 | 13.5 | -4.16 | 2.41 | 2.32 | -4.25 | 16.9 | 16.2 | 6.93 | 18.3 | -5.49
CNC(=O)C(NC(=O)c1nccn2ccnc12)c1ccc(F)c(F)c1 (configuration not stated) | -5.39 | 13.5 | -2.95 | 5.66 | 5.27 | 16.2 | 19 | -10.6 | 5.94 | 15.8 | 23.6
CCCNC(=O)CSc1nnc2[nH]c(=O)cc(CC)n12 | -1.19 | 19.2 | -3.66 | 6.46 | 1.37 | -1.36 | 15.4 | 10.2 | 7.53 | 17.5 | -7.28
O=C(c1ccoc1)N1CC[C@@H]2O[C@H](COCc3ccccn3)CC[C@@H]21 | 4.07 | 8.11 | 2.6 | -13.6 | -3.42 | 2.87 | 21.4 | 7.99 | 2.16 | 10.3 | -3.84
Cc1csc(N2CCN(CC(=O)Nc3nncs3)CC2C)n1 (configuration not stated) | -3.67 | 0 | -9.26 | 8.6 | -0.836 | -3.88 | 5.92 | 9.1 | 3.96 | -1.22 | 10.3
CCCS(=O)(=O)N1C[C@H]2OC(=O)N(CCc3cccc(Cl)c3)[C@H]2C1 | -5.06 | 2.67 | -2.35 | -2.36 | -3.21 | -2.08 | 5.93 | 16.4 | -0.546 | 3.7 | -2.16
O=C(NCc1cnc2n1CCN(c1ncc(F)cn1)CC2)C1CCC1 | -3.67 | 0 | 0.174 | 23.6 | 2.83 | 1.24 | -0.772 | -4.55 | 4.3 | 3.7 | 0.0919
